From PubChem BioAssay (Tox21) come the findings set out here.

Results filed as inconclusive are left out. Values without a mark were called inactive. Activity calls are given as the source filed them. Calls come from the whole dose curve; as a rule, active = well fitted activation curve with a large enough effect in the signal ratio in the repeat runs, with a control signal flat (not every such curve was filed as active); inconclusive = weak or mixed curves; inactive = flat fitted curve, though single readings scatter; the % refers to the signal ratio.
% is set by controls: 0 for no effect and ±100 for the full control effect.

This test in a line: qHTS assay for small molecule activators of the heat shock response signaling pathway (AID 743210). The note with it: HeLa HSE-bla reporter, beta-lactamase ratio, 5 h; series mostly up to 62.6 µM. An excerpt: U.S. Tox21 Program National Center for Advancing Translational Sciences [NCATS] NIH Chemical Genomics Center [NCGC] U.S. Environmental Protection Agency [EPA] National Institutes of Environmental Health Sciences [NIEHS] National Toxicology Program [NTP] U.S. Food and Drug Administration [FDA] Tox21 Assay Overview: Various chemicals, environmental and physiological stress conditions may lead to the activation of heat shock response/ unfolded protein response (HSR/UPR). There are three heat shock transcription factors (HSFs) (HSF-1, -2, and -4) mediating transcriptional regulation of the human HSR. To identify the compounds that activate HSR signaling, HSE-bla HeLa cell line (Invitrogen, Carlsbad, CA, USA) containing a beta-lactamase reporter gene under the control of the heat shock response elements was used to screen the Tox21 10K compound library.
Tox21 Assay Protocol Summary: The CellSensor HSE-bla HeLa cells (Invitrogen, Carlsbad, CA, USA) were dispensed at 1500 cells/6uL/well into 1536-well black wall/clear bottom plates using a Multidrop combi (Thermo Fisher Scientific, Waltham, MA) dispenser. After the assay plates were incubated at 37 C and 5% CO2 overnight, 23 nL of compounds dissolved in DMSO, positive controls or DMSO only was transferred to the assay plate by a Pintool station (Kalypsys, San Diego, CA). The plates were incubated at 37 C for 5 h. After 1 uL of LiveBLAzerTM B/G FRET substrate was added using a Flying Reagent Dispenser (Beckman Coulter, Indianapolis, IN, USA), the plates were incubated at room temperature for 2.5 h, and fluorescence intensity was measured by an Envision plate reader (PerkinElmer, Shelton, CT).
In general terms: Quantitative high-throughput screening tests each substance at several concentrations.
In the case of `C=C(C)C(=O)OCCCCCCOC(=O)C(=C)C`, the outcome was inactive. Consider `O=C(c1ccc2c(c1)C(=O)OC2=O)c1ccc2c(c1)C(=O)OC2=O`, for which the outcome was inactive.

In the case of `CC(CC(=O)O)CC(C)(C)C` (stereo not given), the result was inactive.

With `CC(C)SCc1ccco1`, the result was inactive. The same measure, in the same setting: with `CCCCCCCCCCCCCCCC(=O)NCCO` the entry was “inactive”.

Turning to `C/C=C(\C)C(=O)OCC/C=C\CC`, the outcome was inactive. Still for that read-out and setting: then `Nc1ccc(C(=O)OCC(O)CO)cc1` (stereo not given), with “inactive”; and `C=CCOCC(O)CCl` (stereo not given), with “inactive”; and `CCCCCN(CCCOC)C(=O)C(CCC(=O)O)NC(=O)c1ccc(Cl)c(Cl)c1` (stereo not given), with “inactive”. Still for that read-out and setting: with `C=C[Si](C)(C)O[Si](C)(C)C=C` the entry was “inactive”; with `CNCc1ccccc1`, “inactive”; with `Nc1cc(C(=O)O)ccc1Cl`, “inactive”. Consider `O=C1NC2NC(=O)NC2N1` (stereo not given), for which the result was inactive. Still for that read-out and setting: with `CC(=O)OC(C(=O)c1ccccc1)c1ccccc1` (stereo not given) the entry was “inactive”; with `COC(OC)C(C)c1ccccc1` (stereo not given), “inactive”; with `Nc1ccc(S(=O)(=O)Nc2ccccn2)cc1`, “inactive”.

Turning to `CC(=O)Nc1ncc([N+](=O)[O-])s1`, the outcome was inactive. Still for that read-out and setting: with `CCOC(=O)C(=O)c1csc(NC=O)n1` the entry was “inactive”; with `O=C(O)c1ccccc1C(=O)OCc1ccccc1`, “inactive”. Still for that read-out and setting: then `NS(=O)(=O)c1cc2c(cc1Cl)NC(C(Cl)Cl)NS2(=O)=O` (stereo not given), with “inactive”.

`C1CCN2C[C@@H]3C[C@@H](CN4CCCC[C@@H]34)[C@H]2C1`: the result was inactive.

`CO[Si](CCCS)(OC)OC`: the result was inactive. `CCNC(=O)NCCCOc1cccc(CN2CCCCC2)c1`: the result was inactive. On the same count and under the same terms, with `CC(=O)OCC(=O)[C@@]1(O)[C@H](OC(C)=O)C[C@H]2[C@@H]3CCC4=CC(=O)C=C[C@]4(C)[C@@]3(F)[C@@H](O)C[C@@]21C` the entry was “inactive”. On to `C=CCCCCCCCCCCC`, for which the activation was -0.0554% [at 5.95 µM]. As to `c1ccc(CNc2ncnc3nc[nH]c23)cc1`, the result was inactive. On the same count and under the same terms, with `CCOC(=O)CCCCCCCCC(=O)OCC` the entry was “inactive”.

Take `Oc1ccccc1Cc1ccccc1O`: the outcome was inactive. On to `CC(=O)OC(C)(C)Cc1ccccc1`, for which the result was inactive. Still for that read-out and setting: with `C1=C\CC/C=C\CC/1` the entry was “inactive”. As for `O=C(O)Cc1cccc(-c2cc(CCCCCCc3ccc(O[C@H]4O[C@H](CO)[C@@H](O)[C@H](O)[C@@H]4O)c(-c4cccc(CC(=O)O)c4)c3)ccc2O[C@H]2O[C@H](CO)[C@@H](O)[C@H](O)[C@@H]2O)c1`, the activation is 0.0325% [at 0.55 µM]. Take `CC(=O)OC[C@H]1O[C@@H](OC(C)=O)[C@H](OC(C)=O)[C@@H]1OC(C)=O`: the outcome was inactive. Consider `C[C@@H]1C[C@H]2[C@@H]3C[C@H](F)C4=CC(=O)C=C[C@]4(C)[C@@]3(F)[C@@H](O)C[C@]2(C)[C@@]1(O)C(=O)CO`, for which the result was inactive. On the same count and under the same terms, with `C=COCCOCCOC=C` the entry was “inactive”. On the same count and under the same terms, then `COCC(=O)Nc1c(I)c(C(=O)NCC(O)CO)c(I)c(C(=O)N(C)CC(O)CO)c1I` (stereo not given), with “inactive”; and `CN(C)CCCNCCC#N`, with “inactive”. The same measure, in the same setting: with `CC1=CC[C@H](CC=O)C1(C)C` the entry was “inactive”; with `CCc1nccnc1C`, “inactive”; with `CC(C)C(=O)Nc1cccc(C(F)(F)F)c1`, “inactive”. As for `COc1cccc2sc(N)nc12`, the outcome was inactive.
